In PubChem BioAssay (EPA / NIEHS):
Records with an inconclusive call do not appear. Calls of active or inactive are those of the source. The calls were made as follows: active = hit-call score of the fitted dose curve at least 0.9, where 1 is the maximum; inconclusive = response in the unintended direction; inactive = score below 0.9.

biological target: Cellular tumor antigen p53 (Homo sapiens) (UniProt P04637); assay: TOX21_p53_BLA_p3_ratio: Tox21 HCT-116 p53 Agonism Beta-lactamase Assay, Ratio, Phase 3 (AID 2283596)
Sequence (P04637 whole entry, looked up): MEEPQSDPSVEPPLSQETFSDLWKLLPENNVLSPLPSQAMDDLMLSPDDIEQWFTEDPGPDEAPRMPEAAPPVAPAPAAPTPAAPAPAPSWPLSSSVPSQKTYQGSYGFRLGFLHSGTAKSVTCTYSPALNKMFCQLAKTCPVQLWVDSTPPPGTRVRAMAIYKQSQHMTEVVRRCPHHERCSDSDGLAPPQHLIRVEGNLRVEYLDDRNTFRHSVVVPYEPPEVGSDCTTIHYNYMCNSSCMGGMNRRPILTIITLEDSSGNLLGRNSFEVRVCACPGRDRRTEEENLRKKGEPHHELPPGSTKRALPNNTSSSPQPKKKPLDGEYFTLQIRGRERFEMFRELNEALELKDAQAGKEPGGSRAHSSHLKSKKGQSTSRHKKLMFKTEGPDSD
Procedure, shortened: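 Cells were seeded at 4000/well, rested 5 h at 37C, then dosed with DMSO compound solutions (217-fold dilution) for 16 h. CCF4-AM substrate was loaded for 2 h at room temperature, and the 460/530 nm emission ratio was fitted for gain of signal versus DMSO.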

| SMILES | outcome |
| --- | --- |
| CN(C)C(=O)Oc1ccc[n+](C)c1 | inactive |
| NC(=O)C1(N2CCCCC2)CCN(CCCC(=O)c2ccc(F)cc2)CC1 | inactive |
| CC(=O)OCC(C)C | inactive |
| O[C@@H]1CO[C@H]2[C@@H]1OC[C@@H]2O | inactive |
| CCCOC(C)=O | inactive |
| COc1cc2c(cc1OC)C(C(C(=O)N(CCc1ccc(OC)c(OC)c1OC)CCc1ccc(OC)c(OC)c1OC)c1ccccc1)=NCC2 (stereo unspecified) | inactive |
| N[C@@H](CSCCCO)C(=O)O | inactive |
| Cc1ccc(N)nc1 | inactive |
| CC[C@@H](N)CO | inactive |
| C=C(C)C(=O)OCCCCCCCC(C)C | inactive |
| CC(C)(O)CCC(C)(C)O | inactive |
| NCc1ccc(S(N)(=O)=O)cc1 | inactive |
| Cc1cc([N+](=O)[O-])ccc1N | inactive |
| C[C@](N)(Cc1ccc(O)cc1)C(=O)O | inactive |
| CNS(=O)(=O)Cc1ccc2[nH]cc(CCN(C)C)c2c1 | inactive |

test system: not listed separately; assay: TOX21_p53_BLA_p4_viability: Viability Assessment in the Tox21 HCT-116 p53 Agonism Beta-lactamase Assay, Phase 4 (AID 2283597);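 also: hits lower the luminescence signal meaning cytotoxicity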
Procedure, shortened: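 In this multiplexed secondary endpoint, HCT116 cells (4000 per well, compound at 5 h, 16 h treatment) received CellTiter-Glo after the beta-lactamase read. Luminescence after 30 min RT reflects ATP, and falling signal marks cytotoxicity.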

| SMILES | outcome |
| --- | --- |
| CN(C)C(=O)Oc1ccc[n+](C)c1 | inactive |
| NC(=O)C1(N2CCCCC2)CCN(CCCC(=O)c2ccc(F)cc2)CC1 | inactive |
| O[C@@H]1CO[C@H]2[C@@H]1OC[C@@H]2O | inactive |
| CCCOC(C)=O | inactive |
| COc1cc2c(cc1OC)C(C(C(=O)N(CCc1ccc(OC)c(OC)c1OC)CCc1ccc(OC)c(OC)c1OC)c1ccccc1)=NCC2 (stereo unspecified) | inactive |
| N[C@@H](CSCCCO)C(=O)O | inactive |
| Cc1ccc(N)nc1 | inactive |
| CC[C@@H](N)CO | inactive |
| C=C(C)C(=O)OCCCCCCCC(C)C | inactive |
| CC(C)(O)CCC(C)(C)O | inactive |
| NCc1ccc(S(N)(=O)=O)cc1 | inactive |
| Cc1cc([N+](=O)[O-])ccc1N | inactive |
| C[C@](N)(Cc1ccc(O)cc1)C(=O)O | inactive |
| CNS(=O)(=O)Cc1ccc2[nH]cc(CCN(C)C)c2c1 | inactive |

biological target: Cellular tumor antigen p53 (Homo sapiens) (UniProt P04637); assay: TOX21_p53_BLA_p5_ratio: Tox21 HCT-116 p53 Agonism Beta-lactamase Assay, Ratio, Phase 5 (AID 2283599)
Procedure, shortened: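 Beta-lactamase reporter ratio (blue 460 nm over green 530 nm, 405 nm excitation) after 2 h CCF4-AM loading, in HCT-116 cells exposed 16 h at 37 C to compounds pinned at 217-fold dilution. Increases relative to DMSO baseline scored.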

| SMILES | outcome |
| --- | --- |
| CN(C)C(=O)Oc1ccc[n+](C)c1 | inactive |
| NC(=O)C1(N2CCCCC2)CCN(CCCC(=O)c2ccc(F)cc2)CC1 | inactive |
| O[C@@H]1CO[C@H]2[C@@H]1OC[C@@H]2O | inactive |
| CCCOC(C)=O | inactive |
| COc1cc2c(cc1OC)C(C(C(=O)N(CCc1ccc(OC)c(OC)c1OC)CCc1ccc(OC)c(OC)c1OC)c1ccccc1)=NCC2 (stereo unspecified) | inactive |
| N[C@@H](CSCCCO)C(=O)O | inactive |
| Cc1ccc(N)nc1 | inactive |
| CC[C@@H](N)CO | inactive |
| C=C(C)C(=O)OCCCCCCCC(C)C | inactive |
| CC(C)(O)CCC(C)(C)O | inactive |
| NCc1ccc(S(N)(=O)=O)cc1 | inactive |
| Cc1cc([N+](=O)[O-])ccc1N | inactive |
| C[C@](N)(Cc1ccc(O)cc1)C(=O)O | inactive |
| CNS(=O)(=O)Cc1ccc2[nH]cc(CCN(C)C)c2c1 | inactive |

test system: not listed separately; assay: TOX21_p53_BLA_p5_viability: Viability Assessment in the Tox21 HCT-116 p53 Agonism Beta-lactamase Assay, Phase 5 (AID 2283600)
Procedure, shortened: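 Here cell health was gauged by ATP levels in wells holding 4000 cells, each treated 16 h with DMSO-delivered compounds at 217-fold dilution; reduced luminescence marked toxicity.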

| SMILES | outcome |
| --- | --- |
| CN(C)C(=O)Oc1ccc[n+](C)c1 | inactive |
| O=C1CC[C@@H](C(=O)N[C@H]2C[C@@H]2c2ccccc2)N1 | inactive |
| O[C@@H]1CO[C@H]2[C@@H]1OC[C@@H]2O | inactive |
| CCCOC(C)=O | inactive |
| COc1cc2c(cc1OC)C(C(C(=O)N(CCc1ccc(OC)c(OC)c1OC)CCc1ccc(OC)c(OC)c1OC)c1ccccc1)=NCC2 (stereo unspecified) | inactive |
| N[C@@H](CSCCCO)C(=O)O | inactive |
| Cc1ccc(N)nc1 | inactive |
| C=C(C)C(=O)OCCCCCCCC(C)C | inactive |
| CC(C)(O)CCC(C)(C)O | inactive |
| NCc1ccc(S(N)(=O)=O)cc1 | inactive |
| C[C@](N)(Cc1ccc(O)cc1)C(=O)O | inactive |
| CNS(=O)(=O)Cc1ccc2[nH]cc(CCN(C)C)c2c1 | inactive |

biological target: Cellular tumor antigen p53 (Homo sapiens) (UniProt P04637); assay: TOX21_p53_BLA_p4_ratio: Tox21 HCT-116 p53 Agonism Beta-lactamase Assay, Ratio, Phase 4 (AID 2283601)
Procedure, shortened: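 Signal is the blue/green (460nm/530nm) ratio of cleaved versus uncleaved CCF4-AM substrate, read after 2 h substrate loading. Cells were HCT116 carrying the p53-responsive beta-lactamase reporter, dosed 16 h at 37C, 5% CO2; CellTiter-Glo measured in parallel.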

| SMILES | outcome |
| --- | --- |
| CN1CCC(=C2c3ccccc3CC(=O)c3sccc32)CC1 | inactive |
| CCN1CCN(C(=O)N[C@@H](C(=O)N[C@@H]2C(=O)N3C(C(=O)O)=C(CSc4nnnn4C)CS[C@H]23)c2ccc(O)cc2)C(=O)C1=O | inactive |
| CN(C)C(=O)Oc1ccc[n+](C)c1 | inactive |
| O=C(CS(=O)Cc1ccco1)NC/C=C\COc1cc(CN2CCCCC2)ccn1 (stereo unspecified) | inactive |
| Cc1cccc(C)c1NC(=O)CN1CCCCCC1 | inactive |
| CC1(c2ccccc2)OC(C(=O)O)=CC1=O (stereo unspecified) | inactive |
| O=C1CC[C@@H](C(=O)N[C@H]2C[C@@H]2c2ccccc2)N1 | inactive |
| O[C@@H]1CO[C@H]2[C@@H]1OC[C@@H]2O | inactive |
| CN1CC[C@H](c2c(O)cc(O)c3c(=O)cc(-c4ccccc4Cl)oc23)[C@H](O)C1 | inactive |
| [K+] | inactive |
| c1cnc2cc3c(cc2n1)C1CNCC3C1 | inactive |
| Cc1ccc2ccccc2c1[N+](=O)[O-] | inactive |
| COc1cc2c(cc1OC)C(C(C(=O)N(CCc1ccc(OC)c(OC)c1OC)CCc1ccc(OC)c(OC)c1OC)c1ccccc1)=NCC2 (stereo unspecified) | inactive |
| CC(COc1ccccc1)NC(C)C(O)c1ccc(O)cc1 (stereo unspecified) | inactive |
| N[C@@H](CSCCCO)C(=O)O | inactive |
| O=C(O)c1cc2cc(Cc3cccnc3)ccc2o1 | inactive |
| CC1(C)CC(O)CC(C)(C)N1 | inactive |
| Cc1ccc(N)nc1 | inactive |
| CCCOC(=O)c1ccc(N)cc1 | inactive |
| CC(=O)Nc1ncc([N+](=O)[O-])s1 | inactive |
| CCOC(=O)C(Br)c1ccccc1 (stereo unspecified) | inactive |
| CC(C)(C)NCC(O)COc1cccc2c1CCC(=O)N2 (stereo unspecified) | inactive |
| CCOc1ccccc1N | inactive |
| Cc1cc([N+](=O)[O-])ccc1N | inactive |
| COc1ccc2c(c1)C(=O)N(CCc1ccc(S(=O)(=O)NC(=O)NC3CCCCC3)cc1)C(=O)C2(C)C | inactive |
| CO[C@H]1/C=C/O[C@@]2(C)Oc3c(C)c(O)c4c(O)c(c5c(nc6cc(C)ccn65)c4c3C2=O)NC(=O)/C(C)=C\C=C\[C@H](C)[C@H](O)[C@@H](C)[C@@H](O)[C@@H](C)[C@H](OC(C)=O)[C@@H]1C | inactive |
